“And” between values parts separate entries of the source, which are not always exact repeats. Identical values can stand only once. Measured potencies and affinities stand elsewhere.

Drawing on ChEMBL document CHEMBL4513142, “CO-ADD screening of Indiana University - Purdue University Indianapolis (USA) compounds”, this text covers Inhibition for eleven compounds.

One test has as its system Klebsiella pneumoniae. As to conditions: Concentration 32 ug.mL-1, ASSAY_TEST Inhibition of Bacterial Growth, detection method Absorption (OD600), MEDIA CAMHB, plate type 384well, NBS, CORNING #3640, time 18 hr.
A further test deals with Candida albicans. As to conditions: 32 ug/mL.
The test system of a further test is Cryptococcus neoformans. As to conditions: Concentration 32 ug.mL-1, ASSAY_TEST Inhibition of Fungal Growth, detection method Resazurin, Absorption (OD600-OD570), plate type 384well, NBS, CORNING #3640.

With `O=C(NC(Cc1ccc(Cl)nc1)C(=O)O)c1ccccc1` (configuration not stated), the Inhibition (usually the change of the read-out against control, counted positive when it falls) is 9.49% and 7.67% with Klebsiella pneumoniae (32 ug/mL); 3.67% and 3.1% with Candida albicans; -7.31% and -8.02% in the test on Cryptococcus neoformans (32 ug/mL).
With `NC(Cc1ccc(F)cc1)C(=O)O.O=C(O)C(F)(F)F` (configuration not stated), the Inhibition with Klebsiella pneumoniae (32 ug/mL) is 1.77% and -4.38%; in the test with Candida albicans, 1.28% and -0.06%; in the test with Cryptococcus neoformans (32 ug/mL), 6.08% and -8.37%.
Take `CCCNC(=O)C(Cc1ccccc1)NC(=O)c1ccc(F)cc1` (configuration not stated): the Inhibition was 15.24% in the test on Klebsiella pneumoniae, 2.91% in the test on Candida albicans and -7.35% with Cryptococcus neoformans.
With `[C-]#[N+]c1ccc(C(=O)NC(CC)C(=O)NCCC)cc1` (configuration not stated), the Inhibition in the test on Klebsiella pneumoniae is 12.56%; with Candida albicans it was -0.99%; in the test with Cryptococcus neoformans it was -4.7%.
In the case of `NC(Cc1cccc(F)c1)C(=O)O.O=C(O)C(F)(F)F` (configuration not stated), the Inhibition with Klebsiella pneumoniae (32 ug/mL) was 0.53% and 0.81%; in the test with Candida albicans, 1.58% and 1.27%; in the test with Cryptococcus neoformans (32 ug/mL), -7.68% and -3.4%.
As for `NC(Cc1ccccc1I)C(=O)O.O=C(O)C(F)(F)F` (configuration not stated), the Inhibition with Klebsiella pneumoniae (32 ug/mL) is 3.96% and 4.88%; in the test with Candida albicans, 4.55% and 4.79%; in the test on Cryptococcus neoformans (32 ug/mL), -7.57% and -7.31%.
As for `NC(Cc1ccccc1F)C(=O)O.O=C(O)C(F)(F)F` (configuration not stated), the Inhibition in the test on Klebsiella pneumoniae (32 ug/mL) was -4.61% and -3.52%; in the test on Candida albicans it was 2.11% and 3.25%; in the test on Cryptococcus neoformans (32 ug/mL), -7.08% and 0.99%.
On to `O=C(NC(CCCc1ccccc1)C(=O)O)c1cccc2ccccc12` (configuration not stated), for which the Inhibition with Klebsiella pneumoniae (32 ug/mL) was 4.24% and 7.53%; in the test on Candida albicans, 4.21% and 5.17%; in the test on Cryptococcus neoformans (32 ug/mL), -11.3% and -10.65%.
With `Cc1ccc(C(=O)NC(Cc2cc(F)c(F)cc2F)C(=O)O)cc1` (configuration not stated), the Inhibition is 7.96% and 13.51% with Klebsiella pneumoniae (32 ug/mL); 4.99% and 4.52% in the test on Candida albicans; -10.86% and -7.35% with Cryptococcus neoformans (32 ug/mL).
Consider `O=C(Cc1cccc(Br)c1)N[C@@H](Cc1ccccc1)C(=O)O`, for which the Inhibition with Klebsiella pneumoniae (32 ug/mL) was 7.39% and -2.64%; in the test on Cryptococcus neoformans (32 ug/mL), -5.52% and -8.87%.
Regarding `[C-]#[N+]c1ccc(C(=O)NC(Cc2ccccc2F)C(=O)NCCC)cc1` (configuration not stated), the Inhibition in the test on Klebsiella pneumoniae is 8.88%; in the test on Candida albicans, 1.53%; with Cryptococcus neoformans, -7.85%.
